Tau fibril ThT: tau fibrillization inhibition (ThT binding); P10636; recombinant tau K18 P301L, heparin-induced fibrillization, ThT fluorescence; Potency, µM (doses to about 57.4 µM), inactives show at the highest dose activity, negative = inhibition, usual class: inhibitors; hit rate 2.1% among 270,000; AID 1460; further: nearly all actives have a fitted effect of over 55% in size
Target sequence (P10636 561-689 P618L limits assumed): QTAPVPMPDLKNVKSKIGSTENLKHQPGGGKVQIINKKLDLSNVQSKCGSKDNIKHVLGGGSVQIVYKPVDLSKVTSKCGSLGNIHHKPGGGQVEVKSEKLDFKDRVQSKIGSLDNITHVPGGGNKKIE
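ThT emission at 510 nm, taken 1 hr after adding 30 uM dye, quantifies aggregates formed when 20 uM heparin acts on human tau K18 P301L for 6 hr at 37 C.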
TexasRed fluor: alters Texas Red total fluorescence, flagging assay interference. AID 1479. Potency, µM (titrated, usually from 106 µM), inactives show at the top dose fluorescence change, negative = quenching. TRb/SRC2 Texas Red total fluorescence interference. hit rate 0.29% among 280,000; active means well fitted curve in either direction with a large enough effect; inconclusive means small, poorly fitted or top-dose-only effect
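Human TRb ligand-binding domain at 0.6 uM with 20 nM Texas Red SRC2 peptide in Tris buffer containing 1 uM T3 and 5% DMSO, incubated with compound 5 h at ambient temperature. Total fluorescence (555/632 nm) calculated as parallel + 2 × perpendicular.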
Tau fibril FP: inhibitors of human tau fibril formation. hit rate 0.39% among 280,000. P10636. Potency, µM (highest dose often 57.7 µM), without a hit: at the highest dose activity, negative = inhibition, most hits filed as inhibitors. K18 P301L tau heparin fibrillization, Alexa594 FP, 6 h; further: nearly all actives have a fitted effect of over 55% in size
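Human K18 P301L fragment (15 uM unlabeled plus 0.24 uM Alexa 594-labeled) in 100 mM sodium acetate pH 7 with compound, aggregation induced by 20 uM heparin for 6 hr at 37 C. ThT (30 uM) added for 1 hr, then Alexa 594 FP read.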
TRb SRC2 PPI: inhibitors of human thyroid hormone receptor beta-SRC2 interaction; TRbeta-SRC2 peptide binding, fluorescence polarization; receptor liganded with 1 µM T3; Potency, µM (titrated, usually from 106 µM), for inactives: at the top dose activity change, negative = inhibition, hits mostly inhibitors; hit rate 0.065% among 280,000; AID 1469;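 further: plate controls were bound peptide for no effect and peptide without receptor for full effect; nearly all actives have a fitted effect of over 50% in size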
Target sequence (P10828 whole entry, looked up): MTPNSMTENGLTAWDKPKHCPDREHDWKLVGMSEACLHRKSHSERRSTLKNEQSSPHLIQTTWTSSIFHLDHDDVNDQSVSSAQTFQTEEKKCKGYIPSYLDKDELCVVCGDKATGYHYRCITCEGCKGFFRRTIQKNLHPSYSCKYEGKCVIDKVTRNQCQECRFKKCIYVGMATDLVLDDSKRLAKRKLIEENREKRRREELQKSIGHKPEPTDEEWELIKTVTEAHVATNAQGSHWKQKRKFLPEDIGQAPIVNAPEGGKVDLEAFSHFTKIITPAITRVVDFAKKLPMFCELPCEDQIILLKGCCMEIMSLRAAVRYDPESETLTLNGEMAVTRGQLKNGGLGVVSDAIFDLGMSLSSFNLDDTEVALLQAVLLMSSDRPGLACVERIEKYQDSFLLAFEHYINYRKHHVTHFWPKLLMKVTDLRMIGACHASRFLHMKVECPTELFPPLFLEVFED
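Fluorescence polarization of 20 nM Texas Red SRC2 peptide (20-aa NR interaction domain) bound to 0.6 uM human TRb ligand-binding domain, with 1 uM T3, after 5 hr at ambient temperature; inhibition seen as decreased polarization.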
Tau fluor cs: counter-screen for tau fibril formation inhibitors; tau K18 P301L (four-repeat tau fragment) Alexa594 fluorescence, heparin fibrillization; Potency, µM (series often up to 57.7 µM), without a hit: at the highest dose activity change, negative = decrease; hit rate 0.93% among 280,000; further: nearly all actives have a fitted effect of over 55% in size
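Human K18 P301L tau (15 uM unlabeled plus 0.24 uM Alexa 594-labeled, final) in 100 mM sodium acetate pH 7 was mixed with compound and 20 uM heparin and incubated 6 hr at 37 C.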
An asterisk follows results filed as active; ? = inconclusive; . = no result given; [ ] = another dose, or the depositor's remark. Only some compounds are listed: those with a hit (about 3% of all), similar ones and a draw of the others. Unless noted, the call rests on the fitted dose curve; in most records, active means well fitted curve in the direction sought with a large enough effect; inconclusive means small, poorly fitted or top-dose-only effect, or another doubt; inactive means no such curve, though single readings can be large; an effect the other way counts as inactive or inconclusive. Unless noted, on the % scale 0 is the no-effect control and ±100 the full control effect; potency means the concentration at half of the fitted maximal effect.

SMILES | Tau fibril ThT | TexasRed fluor | Tau fibril FP | TRb SRC2 PPI | Tau fluor cs
CCOc1ccccc1NC(=O)Nc1ccc2nc(N3CCN(C)CC3)cc(C)c2c1 | 14µM* | -2% | 5% | -2% | 10µM*[quencher]
O=C(/C=C/Nc1ccccc1O)c1ccco1 | 13µM* | -6% | -7% | 3% | -26%
CNC(=S)N=Nc1c(O)[nH]c2ccc(C(C)C)cc12 | 16µM* | -4% | -3% | 2% | ?
Cc1ccc(S(=O)(=O)n2c3ccccc3c3nnc(C(=O)c4ccccc4)nc32)cc1 | -9%[11.5 µM] | -1%[11.2 µM] | 3%[11.6 µM] | -1%[11.2 µM] | -13%[11.6 µM]
COc1ccc(-n2c(=O)c3c4c(sc3n(Cc3cc(C)ccc3C)c2=O)CN(C(C)=O)CC4)c(OC)c1 | ? | ? | 0% | -4% | -3%
CCN(c1ccc(C)cc1C)S(=O)(=O)c1nnc(NC(=O)CC(C)C)s1 | -17% | 3% | -3% | -7% | -12%
O=C(NCc1ccccc1Br)c1cnc2sc(N3CCCCCC3)nn2c1=O | -12% | 0% | -4% | 2% | -9%
COC(=O)NC(CC(C)=O)c1cccc(F)c1 (configuration not stated) | 9%[11.5 µM] | 0%[11.2 µM] | 5%[11.6 µM] | -7%[11.2 µM] | 16%[11.6 µM]
Cc1ccc(Nc2c(-c3ccccc3O)nc3cnccn23)cc1 | -17% | -1% | 10% | -3% | 18µM*[quencher]
Nc1nonc1N/N=C\c1ccccc1 | -4% | -4% | 13% | 1% | -13%
N[C@@H](Cc1ccc(O)cc1)C(=O)O | -5% | 0% | -4% | 3% | -3%
Cc1ccc(S(=O)(=O)NC(C)(C)CSc2nnc(Nc3ccccc3)s2)cc1 | -17% | -3% | 4% | -4% | 18µM*[quencher]
CO[C@H]1COC(=O)C/C=C\[C@H](C)[C@H](OC)COC(=O)[C@@H](C)COC(=O)C/C=C\[C@@H]1C | -1%[11.5 µM] | -22%[11.2 µM] | 0%[11.6 µM] | 4%[11.2 µM] | -1%[11.6 µM]
COCCCN1C(=O)/C(=C/c2ccc(CNS(=O)(=O)c3ccccc3)o2)C(C(=O)OC)=C1C | 14µM* | 4% | ? | -3% | -19%
CCOC(=O)c1c(C)sc(-c2c(-c3ccc(OC)c(F)c3)[nH]c3[nH]c(=O)[nH]c(=O)c23)c1O | 0% | -1% | 6% | 7% | 3.5µM*[quencher]
CCc1cc(C(=O)Cc2cnn(-c3ccccc3)c2)c(O)cc1O | ? | 1% | ? | -5% | ?
Nc1nnc(Cc2c[nH]c3ccccc23)s1 | ? | 2% | 8% | 0% | -26%
O=C(Nc1ccccc1NC(=O)NC1CCCCC1)NC1CCCCC1 | 1% | -6% | 0% | 1% | 6%
O=C(O)c1ccc(N=c2oc3cc(O)ccc3cc2C(=O)NCc2ccccc2)cc1 | 28µM* | -10% | 0% | 5% | -10%
O=C(N/N=C/c1ccc(O)c(O)c1O)/C(=C/c1ccc([N+](=O)[O-])cc1)NC(=O)c1ccccc1 | 3.5µM* | -6% | 8.9µM* | -3% | ?
COc1ccccc1-c1cc(C(=O)Nc2cc(Cl)ccc2O)no1 | -2% | 5% | -11% | 2% | 7.9µM*[quencher]
O=C(Nc1cccc(C(F)(F)F)c1)Oc1ccc(Cl)c2cccnc12 | -15% | -4% | 20µM* | 7% | ?
O=C(Nc1ccc2c(c1)CCC2)c1cc(S(=O)(=O)N2CCN(c3ccccc3)CC2)ccc1Cl | -9% | 45µM*[fluorescent] | -8% | 21% | -12%
COc1ccc(C#CC2C=CC(Oc3cc(C)cc(C)c3)C(CO)O2)cc1 (configuration not stated) | -6%[11.5 µM] | -2%[11.2 µM] | 1%[11.6 µM] | 5%[11.2 µM] | -12%[11.6 µM]
CC[C@H](C)[C@H](NC(=O)[C@@H](NC(=O)CNC(=O)[C@@H](N)CC(C)C)[C@@H](C)O)C(=O)N1CCC[C@H]1C(=O)NCC(=O)O | . | 0% | . | 5% | .
SMILES | Tau fibril ThT | TexasRed fluor | Tau fibril FP | TRb SRC2 PPI | Tau fluor cs
COc1ccc(Nc2ncc(C(=O)Nc3cccc(Cl)c3)c3ccccc23)cc1 | ? | -2% | 9% | 5% | 8.9µM*[quencher]
CC(=O)N1CCN(c2cc(N3CCc4ccccc4C3)c(F)cc2[N+](=O)[O-])CC1 | 16µM* | -3% | 3% | -3% | -23%
O=C(O)CCCNc1cc(N2CCC3(CC2)OCCO3)c2noc3c2c1C(=O)c1ccccc1-3 | 25µM* | 45µM*[fluorescent] | ? | 22µM* | ?
Clc1cccc(Nc2ncnc3c2cnn3-c2ccccc2)c1 | ? | -6% | ? | 5% | ?
COc1ccc2nc(-c3cccc(N)c3)[nH]c2c1 | 9% | -2% | -2% | 7% | 2%
C#CCSc1nc2sc3c(c2c(=O)n1-c1cccc(OC)c1)CCN(C(C)=O)C3 | 25µM* | -33% | ? | 5% | -8%
CCOc1ccc(-c2c(C)nn3c(C)c(C(=O)NCC(C)c4ccccc4)cnc23)cc1OCC (configuration not stated) | ? | -4% | ? | 0% | -19%
COc1ccccc1NS(=O)(=O)c1cccc(NC(=O)c2[nH]c(C)c(C(C)=O)c2C)c1 | 9% | 0% | ? | 7% | ?
CCOC(=O)/C(=C/c1ccc(N2CCC(c3ccccc3)=N2)cc1)C(C)=O | ? | -5% | -13% | -10% | 16µM*[quencher]
O=C(N/N=C/c1c[nH]c2ccccc12)c1cc(-c2ccc(-c3ccccc3)cc2)n[nH]1 | ? | -14% | 5% | ? | 13µM*[quencher]
COC(=O)c1ccccc1NC(=O)CN1C(=O)COc2ccc(Cl)cc21 | -9% | -27% | -4% | -4% | -17%
COc1cccc(CN2CC34CCC(CC3S2(=O)=O)O4)c1 (configuration not stated) | . | 0% | . | -9% | .
COc1cc(/C=C2\C(=O)N(c3ccc(NC(C)=O)cc3)N=C2c2ccccc2)ccc1O | ? | -2% | 5% | -15% | ?
O=C(N/N=C/c1ccccn1)c1cc(-c2cccc3ccccc23)n[nH]1 | ? | 0% | 1% | -1% | -19%
CC(=O)c1ccc(NC(=O)CCCN2C(=O)/C(=C/C(C)=C/c3ccccc3)SC2=S)cc1 | ? | -5% | 0% | 1% | ?
CN(C)C(=S)N=Nc1[nH]c2ccccc2c1O | 16µM* | -1% | -23% | 2% | -24%
O=C(NCCC1=CCCCC1)C1CCN(C(=O)N2CCOc3ccccc32)CC1 | 2% | ? | ? | 0% | 2.8µM*[quencher]
COc1cc(Nc2nc(SCC(=O)c3ccc(Cl)c(Cl)c3)nc3ccccc23)cc(OC)c1 | 2% | 1% | 14µM* | 6% | ?
O=C(NC(CSCc1ccccc1)C(=O)N/N=C/c1ccc(O)cc1O)c1ccc([N+](=O)[O-])cc1 (configuration not stated) | ? | -1% | ? | -2% | 13µM*[quencher]
CCOC(=O)Cc1csc(NC(=O)c2ccc(Br)o2)n1 | -19% | 2% | 1% | 8% | -4%
O=C(N/N=C/c1ccc([N+](=O)[O-])o1)c1ccc(O)cc1 | 10µM* | 0% | 4% | 0% | -30%

Assay outcomes from PubChem BioAssay.
